# Screening data (PubChem BioAssay)
# Cruzain noTriton: blocks cruzain activity in detergent-free assay; purified cruzain, Z-FR-AMC fluorescence, no detergent; Potency, µM, for the others: max response, negative = inhibition, actives largely listed as inhibitors; hit rate 2.3% among 200,000;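 further: plate controls were enzyme without inhibitor for no effect and buffer without enzyme for full effect; nearly all actives have a fitted effect of over 40% in size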
# Target sequence (P25779 123-467 limits assumed): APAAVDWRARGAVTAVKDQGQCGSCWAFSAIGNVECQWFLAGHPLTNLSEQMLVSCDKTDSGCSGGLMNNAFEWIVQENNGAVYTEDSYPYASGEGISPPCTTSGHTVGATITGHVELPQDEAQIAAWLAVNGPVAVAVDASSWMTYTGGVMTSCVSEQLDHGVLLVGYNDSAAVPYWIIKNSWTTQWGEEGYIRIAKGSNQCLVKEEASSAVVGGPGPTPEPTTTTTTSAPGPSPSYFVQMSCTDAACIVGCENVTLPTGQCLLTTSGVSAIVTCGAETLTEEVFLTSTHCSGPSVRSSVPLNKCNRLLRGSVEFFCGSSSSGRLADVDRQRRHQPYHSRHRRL
#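 Detergent-free condition (0.00005% Triton X-100) in acetate buffer pH 5.5 with DTT. 1.5 nM enzyme and compound were pre-mixed 15 min, then 2 uM Z-FR-AMC substrate added; reaction progress from fluorescence change between first and third reads (60 s).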
# Cruzain Triton: inhibitors of Trypanosoma cruzi cruzain with detergent; hit rate 0.43% among 200,000; P25779; AID 1478; Potency, µM, for the others: max response, negative = inhibition, usual class: inhibitors; purified cruzain, Z-FR-AMC fluorescence, 0.01% Triton;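 further: plate controls were neutral wells for no effect and buffer without enzyme for full effect; nearly all actives have a fitted effect of over 40% in size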
#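 Enzyme 1.5 nM, Z-FR-AMC 2 uM, NaOAc 100 mM pH 5.5, DTT 5 mM, Triton X-100 0.01%; 15 min RT compound preincubation; kinetic ex360/em450, 60 s delta.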
# The depositor's hits bear a star; ? = inconclusive; ! = not confirmed by another sample. Rows were chosen to be rich in hits. Some 2.4% of all compounds tested hit in one or more screens of this group. The call rests on the fitted dose curve; in most records, active means well fitted curve in the direction sought with a large enough effect; inconclusive means small, poorly fitted or top-dose-only effect, or another doubt; inactive means no such curve, though single readings can be large; an effect the other way counts as inactive or inconclusive. Potency means the concentration at half of the fitted maximal effect.
SMILES,Cruzain noTriton,Cruzain Triton
CC[C@@H]1C(c2cccc(C)c2)=NN(c2ccccc2)[C@H]1C(=O)N1CCOC1=O,3%,1%
CCOC(=O)c1[nH]c2ccc(Cl)cc2c1NC(=O)c1nonc1C,10µM*,-2%
CN(Cc1ccco1)c1ccnc(-c2ccccc2C(F)(F)F)n1,2%,1%
O=C(Nc1ccccc1O)c1cc(S(=O)(=O)N2CCCC2)ccc1Cl,-6%,-2%
COc1ccc(-c2cc(-c3ccc(C)cc3)nc(SCc3nnc(-c4ccccc4)o3)c2C#N)cc1OC,10µM*,-1%
O=C(N/N=C/c1ccncc1)c1cccc(NC(=O)c2ccccc2Cl)c1,-1%,-1%
CCOc1cccc(C(=O)NC(=S)Nc2ccc(N3CCCC3)cc2)c1,32µM*,?
COc1ccc(C(=O)N(O)c2ccccc2)cc1,-14%,3%
CCCc1cc(=O)oc2c(CN3CCCC3)c(O)ccc12,?,25µM*
Cc1c(CCNC(=O)c2ccc(Br)o2)sc2nc(-c3ccc(F)cc3)nn12,?,-6%
O=C(NCc1ccco1)c1ccc2c(=O)n(CCC3=CCCCC3)c(=O)[nH]c2c1,16µM*,0%
Cc1ccc(NC(=O)NC(=O)COc2ccc(Cl)cc2Cl)c(C)c1,13µM*,0%
O=C(NC(=S)Nc1cc(Cl)ccc1N1CCOCC1)c1ccc(-c2cccc(Cl)c2)o1,7.9µM*,5%
COc1ccc(-c2c3c([nH]c(=S)c2C#N)CCC3)cc1,16µM*,-1%
Cn1cc(/C=C2/SC(=O)N(c3ccccc3)C2=O)c2ccccc21,?,1%
COc1ccc2[nH]cc(CCNc3ncncc3-c3ccccc3C)c2c1,10%,0%
CC(=O)c1ccc(N2CCN(c3ncnc4onc(C)c34)CC2)cc1,18%,-1%
Cc1ccc(OCC(=O)NC(=S)Nc2ccc(Br)c(C)n2)cc1,16µM*,4%
CCCNC(=O)c1cnc2c(-c3ccc(OCC)c(OCC)c3)c(C)nn2c1-c1ccccc1,-5%,-2%
CCOc1ccc(NC(=O)Cn2c(=O)n(Cc3ccccc3)c(=O)c3sc4ccccc4c32)cc1,-6%,-1%
O=C(Nc1ccccc1N1CCN(c2ccc(F)cc2)CC1)C12CC3CC(CC(C3)C1)C2,25µM*,-3%
COc1ccccc1CNC(=O)c1ccc2nc(-c3ccccc3)c(-c3ccccc3)nc2c1,-13%,0%
CCOc1ccc(C(=O)NCC(=O)OCC(=O)N2CCCCC2)cc1,0%,-11%
CC(C)c1ccc(S(=O)(=O)NCc2ccc3c(c2)CCN3C(=O)c2ccccc2)cc1,-17%,-3%
COc1ccc(OCC(=O)Nc2nnc3n2CCS3)cc1,-3%,1%
SMILES,Cruzain noTriton,Cruzain Triton
CN(C)c1ccc(C(=C2C=CC(=[N+](C)C)C=C2)c2ccccc2)cc1,25µM*!,0%
CCOC(=O)C1=C(CSCC(=O)OC)NC(=O)NC1c1cc(C)ccc1C (stereo not given),-5%,5%
COc1cc(/C=C/C(=O)c2ccc(NS(=O)(=O)c3ccc(C)cc3)cc2)ccc1OC(F)F,10µM*,-2%
Cc1ccccc1-c1nn2c(=O)cc(CN3CCN(S(=O)(=O)c4ccc(Cl)cc4)CC3)nc2s1,-2%,1%
Cc1ccc(NC(=O)c2nc(S(C)(=O)=O)ncc2N(Cc2cccc(F)c2)Cc2ccco2)cc1C,?,-3%
N#Cc1ccc(-c2ccccc2)nc1SCC(=O)c1cccc(Cl)c1,13µM*,2%
Cc1ccccc1OCC(=O)N/N=C/c1ccc2c(c1)OCCO2,-14%,-5%
c1ccc(-c2ncc(CSc3nncn3-c3ccccc3)s2)cc1,12%,-2%
CCOc1ccc(C2C(C#N)=C(N)Oc3c2c(=O)oc2ccccc32)cc1 (stereo not given),-16%,-5%
CC(C)(C)NS(=O)(=O)c1ccc2nc(NC(=O)c3cccnc3)sc2c1,10%,-3%
Cc1cccc(N(CC(=O)NCCSCc2cccc(Cl)c2)S(=O)(=O)c2ccccc2)c1C,-13%,-6%
COc1ccc(-c2c(C#N)c(SCC(=O)c3cc4ccccc4oc3=O)nc(C)c2C(=O)Nc2ccccc2)cc1,?,-1%
COc1ccc(-c2noc(-c3nnn(-c4cc(C)ccc4C)c3N)n2)cc1,-8%,0%
Cc1sc2nc(SCc3nc(-c4ccccc4)no3)n(-c3ccccc3)c(=O)c2c1C,25µM*,-3%
C[C@@H](CCC(=O)O)C(=O)O,-1%,3%
COc1cc(-c2nn3c(-c4ccccc4)nnc3s2)cc(OC)c1OC,?,3%
CCCN1CCN(CCCNC(=O)c2cc3c(s2)-c2c(C)cccc2OC3)CC1,?,18µM*
Cc1cc(C)c(NC(=O)c2cc(S(=O)(=O)N3CCN(c4ccccc4F)CC3)ccc2F)c(C)c1,-29%,1%
CCOC(=O)c1c(NC(=O)C(=O)N/N=C/c2ccccc2O)sc2c1CCCCC2,7.9µM*,2%
O=S(=O)(Nc1ccc2oc3c(c2c1)CCCC3)c1cc(Cl)ccc1Cl,32µM*,-3%
Cc1ccc(S(=O)(=O)N=Nc2c(O)[nH]c3cc(O)c(C(=O)O)cc23)cc1,-8%,2%
CCOc1ccc(-c2c(C)nn3c(-c4ccccc4)c(C(=O)NCCOC)cnc23)cc1OCC,-7%,-2%
O=C(Cn1c(=O)sc2ccccc21)Nc1ccccc1,-12%,8%
O=C(NC(=S)Nc1ccccc1N1CCOCC1)c1sc2ccccc2c1Cl,10µM*,1%
O=C(O)Cc1ccc(NC2(c3ccccc3)C(=O)c3ccccc3C2=O)cc1,-17%,-3%
SMILES,Cruzain noTriton,Cruzain Triton
C[C@H]1C2=C3C(C[C@H]4C(=O)N(c5ccccc5)C(=O)[C@H]4[C@H]3[C@@]3(Cc4ccccc4)C(=NCCc4c[nH]c5ccccc45)OC(=O)N3C2=O)[C@H]2C(=O)N(c3ccccc3)C(=O)[C@H]21 (stereo not given in full),?,3%
CCC/C=C(\CCC)C(NS(=O)(=O)CC12CCC(CC1=O)C2(C)C)c1ccc(C(=O)OC)cc1 (stereo not given),10%,-11%
CCCCNc1nc(SC)nc2nc[nH]c12,9%,2%
Cc1ccc(S(=O)(=O)n2ccc(-c3ccc(OCc4c(F)cccc4Cl)cc3)n2)cc1,32µM*,2%
O=C(O)CCC(=O)NNC(=O)CCCOc1ccc(Cl)cc1Cl,-9%,2%
CSCCC(NC(=O)c1ccccc1)C(=O)OCC(=O)Nc1ccc(C)c(Cl)c1 (stereo not given),-14%,14µM*
Cc1ccc(NS(=O)(=O)c2ccc(Cl)c(NC(=S)NC(=O)C3CCCCC3)c2)cc1Cl,32µM*,2%
Cn1c(=O)c2cc(S(=O)(=O)Nc3ccc4c(c3)OCO4)ccc2n(C)c1=O,-8%,5%
Cc1csc(NC(=O)CSc2nnc(NC(=O)COc3ccc(Cl)cc3)s2)n1,5µM*,-1%
O=[N+]([O-])c1cc(-n2cnnn2)ccc1N1CCC(Cc2ccccc2)CC1,25µM*,-5%
O=C(Nc1nc(-c2cc(Cl)sc2Cl)cs1)c1ccc(Br)s1,7.9µM*,-7%
CCc1ccccc1NC(=O)CN1C(=O)CCn2nc(-c3cccn3C)cc21,9%,-1%
COc1ccc(Cl)cc1NC(=O)Cn1c(=O)n(-c2ccc(C)cc2)c(=O)c2ccc(C(=O)NCc3ccccc3Cl)cc21,-19%,-2%
O=[N+]([O-])c1ccc(-c2cn(-c3ccc(Cl)cc3)c(=S)[nH]2)cc1,?,-1%
CC(C)CC(C(=O)Nc1oc(-c2ccco2)c(-c2ccco2)c1C#N)N1C(=O)c2ccccc2C1=O (stereo not given),32µM*,-22%
CC1=C(\C=C/C(C)=C/C=C\C(C)=C\C(=O)O)C(C)(C)CCC1,?,-4%
